Laboratory results taken from PubChem BioAssay (NCATS).
Records with an inconclusive call do not appear. Calls of active or inactive are those of the source. Unless noted, calls come from the whole dose curve; as a rule, active = well fitted curve in either direction with a large enough effect (not every such curve was filed as active); inconclusive = small, poorly fitted or top-dose-only effect, or another doubt; inactive = flat fitted curve, though single readings scatter.

Columns and labels:
[1] = biological target: Lysosomal acid glucosylceramidase (Homo sapiens) (UniProt P04062); experiment: Glucocerebrosidase-p2 (AID 348; in the data active = potency below about 10 µM; note: potency is the fitted concentration of half-maximal effect); details: purified GBA, blue fluorogenic substrate, 40 min
Outline: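 Normal human glucocerebrosidase (0.2 nM) with blue fluorogenic substrate (80 uM final) in citrate/phosphate pH 5.9 with 10mM sodium taurocholate, 0.01% tween-20; 40 min RT, NaOH/glycine stop; fluorescence Ex 365/Em 440; AC50 from a titration from 0.6 nM upwards.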

[2] = AP1 Signaling Pathway (AID 357); details: ME-180 AP-1-bla reporter, EGF-induced, beta-lactamase ratio, 5 h; at 7.69 µM (top of the series) unless noted; note: % is set by controls: 0 for no effect and ±100 for the full control effect
Outline: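 ME-180 cells with beta-lactamase reporter under AP-1 response element, stimulated with EC50 EGF; compounds tested in titration series, 5 h at 37 °C. CCF4 substrate added 2.5 h at room temperature; 460/530 nm emission ratio gave %activity and AC50.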

[3] = NFAT Signaling Pathway (AID 444); details: Jurkat NFAT-bla M1, carbachol, beta-lactamase ratio, 5 h; at 7.69 µM (top of the series) unless noted;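 note: carbachol stimulus at about its EC50 of 1 µM final; % is set by controls: 0 for no effect and ±100 for the full control effect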
Outline: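 Jurkat cells with NFAT-driven β-lactamase reporter and co-expressed M1 receptor, stimulated with carbachol (final 1 uM, ~EC50), compound titration, 5 h at 37 °C. CCF4 loaded 1 h at RT; 460/530 nm ratio gave %activity and AC50.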

[4] = Stat Signaling Pathway (AID 446); details: ME-180 (cervical carcinoma) SIE beta-lactamase reporter, IL-6 stimulated, 5 h; at 7.69 µM (top of the series) unless noted;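 note: ME-180 cervical cancer cells given 40 pM IL-6 alongside compound; SIE-controlled beta-lactamase reporter measured as 460/530 nm FRET emission ratio; % is set by controls: 0 for no effect and ±100 for the full control effect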
Outline: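 Normalization used AC90 stimulation (300 pM IL-6) and AC90 inhibition (125 nM pan-JAK inhibitor at 40 pM IL-6). The underlying signal is SIE-driven beta-lactamase in ME-180 cells after 5 h IL-6 exposure with compound.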

[5] = biological target: Glucocorticoid receptor (Homo sapiens) (UniProt P04150); experiment: GR-GFP Redistribution (AID 450;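 active = compounds whose dose series gives a full or clear partial fitted curve of increased nuclear translocation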; note: potency is the fitted concentration of half-maximal effect); details: U2OS GR-GFP nuclear translocation, laser cytometry, 2 h
[6] = biological target: Glucocorticoid receptor (Homo sapiens) (UniProt P04150); experiment: GR-EFC Redistribution (AID 451; calls by dose curve; note: potency is the fitted concentration of half-maximal effect); details: CHO-K1 GR-EFC translocation, beta-gal luminescence, 2 h
Outline: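 CHO-K1 cells expressing nuclear EA and GR-ED fragments of b-gal; compounds titrated up to 46 uM final, 2 h at 37 C. GR nuclear translocation read as complemented b-gal luminescence after 1 h RT detection.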

[7] = biological target: Mitogen-activated protein kinase 10 (Mus musculus) (UniProt Q61831); experiment: JNK3 AlphaScreen Assay (AID 530); details: JNK3 lysate, c-Jun phosphorylation; series mostly up to 11.4 µM;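 note: kinase came from lysate of stimulated human HepG2 cells; signal reports phosphorylation of biotinylated GST-cJun 1-79 at Ser73 with 10 µM ATP; % is set by controls: 0 for no effect and ±100 for the full control effect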
Outline: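 Activity was read by AlphaScreen after JNK3-containing HepG2 lysate (cytokine pre-activated) phosphorylated biotinylated GST-cJun with 10 uM ATP at room temperature. Phospho-Ser73 cJun antibody with Protein-A acceptor beads provided detection.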

[8] = biological target: 3',5'-cyclic-AMP phosphodiesterase 4B (Homo sapiens) (UniProt Q07343); experiment: qHTS Assay for Inhibitors of PDE-IV (AID 607; active = well fitted activation curve with a large enough effect in the main read-out, with a control signal flat, not every such curve was filed as active; note: % of control where 0% means no effect); details: HEK293 ACTOne CNG channel cells, membrane potential fluorescence; series mostly up to 22.9 µM
Outline: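 HEK293 ACTOne cells with CNG channel (1000/well), endogenous PDE4; membrane potential dye, compounds up to 22.9 uM final. Fluorescence Ex 535/Em 590; RO 20-1724 (100 uM final) as reference.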

Lysosomal acid glucosylceramidase (Homo sapiens), sequence (P04062 whole entry, looked up): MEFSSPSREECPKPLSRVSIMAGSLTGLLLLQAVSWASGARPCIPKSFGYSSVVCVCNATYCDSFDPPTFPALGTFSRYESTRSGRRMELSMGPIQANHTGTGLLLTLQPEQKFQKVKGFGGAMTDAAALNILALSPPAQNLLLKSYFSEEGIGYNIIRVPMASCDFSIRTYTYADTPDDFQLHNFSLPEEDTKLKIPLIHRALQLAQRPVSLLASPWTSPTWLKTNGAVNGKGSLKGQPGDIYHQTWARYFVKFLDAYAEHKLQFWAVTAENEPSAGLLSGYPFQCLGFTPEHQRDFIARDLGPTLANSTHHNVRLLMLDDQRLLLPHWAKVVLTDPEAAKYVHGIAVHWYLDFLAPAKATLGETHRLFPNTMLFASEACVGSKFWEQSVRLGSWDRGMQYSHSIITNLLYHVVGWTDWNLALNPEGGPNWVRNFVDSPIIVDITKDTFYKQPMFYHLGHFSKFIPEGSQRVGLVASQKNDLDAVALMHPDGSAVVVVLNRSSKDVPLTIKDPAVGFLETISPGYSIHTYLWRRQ
3',5'-cyclic-AMP phosphodiesterase 4B (Homo sapiens), sequence (Q07343 whole entry, looked up): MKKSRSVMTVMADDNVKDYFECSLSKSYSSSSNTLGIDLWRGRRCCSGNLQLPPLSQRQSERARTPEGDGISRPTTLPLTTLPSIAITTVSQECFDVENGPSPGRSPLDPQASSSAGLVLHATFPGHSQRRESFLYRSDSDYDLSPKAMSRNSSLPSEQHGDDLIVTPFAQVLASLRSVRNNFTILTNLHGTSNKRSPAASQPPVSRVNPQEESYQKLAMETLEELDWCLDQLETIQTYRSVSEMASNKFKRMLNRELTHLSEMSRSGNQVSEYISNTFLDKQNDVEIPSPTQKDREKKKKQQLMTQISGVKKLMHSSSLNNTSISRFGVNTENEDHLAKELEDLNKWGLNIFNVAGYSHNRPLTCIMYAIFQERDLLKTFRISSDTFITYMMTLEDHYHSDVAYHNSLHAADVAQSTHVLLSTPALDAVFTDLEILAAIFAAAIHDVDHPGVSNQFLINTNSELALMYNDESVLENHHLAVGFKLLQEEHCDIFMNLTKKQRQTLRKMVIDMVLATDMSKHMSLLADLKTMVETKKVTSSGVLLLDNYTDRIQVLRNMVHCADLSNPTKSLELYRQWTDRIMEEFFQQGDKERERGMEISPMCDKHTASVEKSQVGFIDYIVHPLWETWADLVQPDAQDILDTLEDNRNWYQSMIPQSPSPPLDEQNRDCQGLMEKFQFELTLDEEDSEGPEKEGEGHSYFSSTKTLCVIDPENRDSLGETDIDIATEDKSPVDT
Glucocorticoid receptor (Homo sapiens), sequence (P04150 whole entry, looked up, the tested form may be a part): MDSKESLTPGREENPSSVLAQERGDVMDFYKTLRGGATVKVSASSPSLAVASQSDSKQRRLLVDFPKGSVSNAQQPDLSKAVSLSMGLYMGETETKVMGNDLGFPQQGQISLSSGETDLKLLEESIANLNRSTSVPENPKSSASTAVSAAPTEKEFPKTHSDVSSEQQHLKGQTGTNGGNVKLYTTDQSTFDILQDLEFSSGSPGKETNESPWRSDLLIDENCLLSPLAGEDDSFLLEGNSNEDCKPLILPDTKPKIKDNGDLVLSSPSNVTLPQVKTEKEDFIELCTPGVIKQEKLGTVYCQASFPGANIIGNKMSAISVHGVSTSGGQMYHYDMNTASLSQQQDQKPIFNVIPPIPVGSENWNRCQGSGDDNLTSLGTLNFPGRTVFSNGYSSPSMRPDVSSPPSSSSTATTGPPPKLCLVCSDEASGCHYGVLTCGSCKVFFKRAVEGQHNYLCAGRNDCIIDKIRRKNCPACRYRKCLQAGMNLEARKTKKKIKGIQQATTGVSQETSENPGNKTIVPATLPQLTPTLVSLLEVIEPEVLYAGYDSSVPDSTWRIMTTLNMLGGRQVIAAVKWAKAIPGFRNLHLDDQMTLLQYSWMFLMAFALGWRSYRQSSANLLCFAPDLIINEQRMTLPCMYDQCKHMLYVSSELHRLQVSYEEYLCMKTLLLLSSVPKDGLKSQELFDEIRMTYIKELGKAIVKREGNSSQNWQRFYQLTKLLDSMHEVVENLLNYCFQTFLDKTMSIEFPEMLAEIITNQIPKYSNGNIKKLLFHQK

NS(=O)(=O)c1ccc(NCc2cnc3ccccc3c2)cc1
inactive: Potency [1] > 11.4 µM | activity change, negative = inhibition [2] -2.59% | activity change, negative = inhibition [3] 13.4% | activity, negative = inhibition [4] 0.424% | Potency [5] > 46 µM | Potency [6] > 9.22 µM | Potency [7] | Potency [8]

O=C(O)CCN1C(=S)CSC1=S
inactive: Potency [1] > 11.4 µM | activity change, negative = inhibition [2] -2.79% | activity change, negative = inhibition [3] 8.02% | activity, negative = inhibition [4] 10.1% | Potency [5] > 46 µM | Potency [6] > 9.22 µM | Potency [7] | Potency [8]

COc1ccc2c(C)cc(C)nc2n1
inactive: Potency [1] > 11.4 µM | activity change, negative = inhibition [2] 0.0891% | activity change, negative = inhibition [3] 9.21% | activity, negative = inhibition [4] 8.73% | Potency [5] > 46 µM | Potency [6] > 9.22 µM | Potency [7] | Potency [8]

CC(C)[C@H](Nc1ncnc2nc[nH]c12)C(=O)O
inactive: Potency [1] > 11.4 µM | activity change, negative = inhibition [2] 7.63% | activity change, negative = inhibition [3] -3.53% | activity, negative = inhibition [4] -3.88% | Potency [5] > 46 µM | Potency [6] > 9.22 µM | Potency [7] | Potency [8]

O=C1CCC[C@H]1C(=O)Nc1ccc2ccccc2c1
inactive: Potency [1] > 11.4 µM | activity change, negative = inhibition [2] 7.06% | activity change, negative = inhibition [3] 16.2% | activity, negative = inhibition [4] 8.65% | Potency [5] > 46 µM | Potency [6] > 9.22 µM | Potency [7] | Potency [8]

O=C(O)c1cccc(C[C@H](Br)C(=O)O)c1
inactive: Potency [1] > 11.4 µM | activity change, negative = inhibition [2] 3.81% | activity change, negative = inhibition [3] 14.3% | activity, negative = inhibition [4] 9.47% | Potency [5] > 46 µM | Potency [6] > 9.22 µM | Potency [7] | Potency [8]

CCN(CC(=O)O)C(=O)c1cccnc1
inactive: Potency [1] > 11.4 µM | activity change, negative = inhibition [2] -4.46% | activity change, negative = inhibition [3] 5.05% | activity, negative = inhibition [4] -6.57% | Potency [5] > 46 µM | Potency [6] > 9.22 µM | Potency [7] | Potency [8]

CCCS(=O)(=O)O
inactive: Potency [1] > 11.4 µM | activity change, negative = inhibition [2] -5.23% | activity change, negative = inhibition [3] 0.712% | activity, negative = inhibition [4] 4.08% | Potency [5] > 46 µM | Potency [6] > 9.22 µM | Potency [7] | Potency [8]

Nc1nc(N)nc(CC(=O)O)n1
inactive: Potency [1] > 11.4 µM | activity change, negative = inhibition [2] 5.1% | activity change, negative = inhibition [3] 15.8% | activity, negative = inhibition [4] 0.411% | Potency [5] > 46 µM | Potency [6] > 9.22 µM | Potency [7] | Potency [8]

Cc1[nH]c(C)c(CN(C)C)c1CN(C)C
inactive: Potency [1] > 11.4 µM | activity change, negative = inhibition [2] -2.51% | activity change, negative = inhibition [3] -26.2% | activity, negative = inhibition [4] 12.9% | Potency [5] > 46 µM | Potency [6] > 9.22 µM | Potency [7] | Potency [8]

O=C(O)c1ccncc1.O=C(O)c1ccncc1.[NH2-].[NH2-].[Pt]
inactive: Potency [1] > 11.4 µM | activity change, negative = inhibition [2] -4.3% | activity change, negative = inhibition [3] 8.19% | activity, negative = inhibition [4] 2.8% | Potency [5] > 46 µM | Potency [6] > 9.22 µM | Potency [7] | Potency [8]

NNS(=O)(=O)c1cc(C(=O)O)cc(C(=O)O)c1
inactive: Potency [1] > 11.4 µM | activity change, negative = inhibition [2] 4.57% | activity change, negative = inhibition [3] 14.9% | activity, negative = inhibition [4] 3.48% | Potency [5] > 46 µM | Potency [6] > 9.22 µM | Potency [7] | Potency [8]

O=C(c1nc2ccc([N+](=O)[O-])cc2[nH]c1=O)[C@@H](O)c1ccc2c(c1)OCO2
inactive: Potency [1] > 11.4 µM | activity change, negative = inhibition [2] -1.57% | activity change, negative = inhibition [3] 2.9% | activity, negative = inhibition [4] 12.9% | Potency [5] > 46 µM | Potency [6] > 9.22 µM | Potency [7] | Potency [8]

O=C(O)C/C=C\CC(=O)O
inactive: Potency [1] > 11.4 µM | activity change, negative = inhibition [2] -4.27% | activity change, negative = inhibition [3] 2.57% | activity, negative = inhibition [4] 1.96% | Potency [5] > 46 µM | Potency [6] > 9.22 µM | Potency [7] | Potency [8]

O=C1CC[C@](CCc2nc3ccccc3[nH]2)(c2ccccc2)C(=O)N1
inactive: Potency [1] > 11.4 µM | activity change, negative = inhibition [2] 1.26% | activity change, negative = inhibition [3] 7.74% | activity, negative = inhibition [4] 3.31% | Potency [5] > 46 µM | Potency [6] > 9.22 µM | Potency [7] | Potency [8]

O=C1c2ccccc2[C@@H]([C@@H]2c3ccccc3C(=O)c3cc(Br)ccc32)c2ccc(Br)cc21
inactive: Potency [1] > 11.4 µM | activity change, negative = inhibition [2] -5.16% | activity change, negative = inhibition [3] -5.27% | activity, negative = inhibition [4] 8.23% | Potency [5] > 46 µM | Potency [6] > 9.22 µM | Potency [7] | Potency [8]

C[N+](C)(C)CC(=O)N/N=C\c1c(O)ccc2ccccc12
inactive: Potency [1] > 11.4 µM | activity change, negative = inhibition [2] 3.17% | activity change, negative = inhibition [3] -5.58% | activity, negative = inhibition [4] 10.1% | Potency [5] > 46 µM | Potency [6] > 9.22 µM | Potency [7] | Potency [8]
